Drawing on the OligoGym collection, this text covers sensor-assay potency score (higher = more potent) for 40 sequences.
Note: reference of the scale not given here.

One experiment deals with MOBKL1B. The experiment in a line: pooled miR-30 sensor sort-seq; sequence = guide strand. The following applies: shRNA.
As to AAGAGTTTCATCATCAAGCTGA, the sensor-assay potency score (higher = more potent) came to 0.471. For the sequence TTCATCATCAAGCTGATCTTGA, the sensor-assay potency score (higher = more potent) turned out to be 0.57.

In turn, TTAATTCTTGAAGAGGTGCCAG registered a sensor-assay potency score (higher = more potent) of -0.419. With TTTAATATTAGTACCATCTGCC, the sensor-assay potency score (higher = more potent) was found to be 0.311.

In turn, TTGAATGTTTTAGAAGAGCGGC gave a sensor-assay potency score (higher = more potent) of -0.634. Still for that read-out and setting: to TTTTAATATTAGTACCATCTGC belongs -0.715; to TAATTCTTGAAGAGGTGCCAGC, -0.967; to TATGTGATAACAACAAGAGTGG, -0.235.

As for TAAAAGAATAAAACCAATCTGA, the sensor-assay potency score (higher = more potent) is -0.367.

For the next experiment, the target named is MOCS3. The experiment is described as above. The note with it: shRNA.
Take TAGTCGGTGACAGAAACACGCT: the sensor-assay potency score (higher = more potent) is -0.908.

In the case of TCAAAGAGCAACAAGCTGCCAC, the sensor-assay potency score (higher = more potent) was -0.221. The same measure, in the same setting: to TTAGAAAGCATTTTGACTGGGG belongs 0.772; to AACAAGTGTATCTTTGAGGTAT, 0.286. TATTATGGCAATCCACATCTTT: the sensor-assay potency score (higher = more potent) was -0.453.

The sequence TAGCGCAGAATCTCATCTCGGG came in with a sensor-assay potency score (higher = more potent) of -0.0421. TTGAGCTGCTGATAAGGACTGG: the sensor-assay potency score (higher = more potent) is -0.00969.

Consider TTAAAGGGTCTAACTCTTGAGC, for which the sensor-assay potency score (higher = more potent) is -0.607. Same read-out and setting: to TTTCTGTGAGTCATTTCCCAGT belongs -0.966; to TTGCAAATCACATAAATGGGGA, -0.379.

Sequence TTGGTCACTGTCTCCGCTGGGG registered a sensor-assay potency score (higher = more potent) of -0.474.

For the sequence TTTGCAAATCACATAAATGGGG, the sensor-assay potency score (higher = more potent) is -0.854.

For another experiment, the target named is MOGAT1. The description is as above. The following applies: shRNA.
In turn, TATAGTTGTGACTTGGATCCAA had a sensor-assay potency score (higher = more potent) of 0.757. The same measure, in the same setting: to TTCTAATCCATGATCCTTCAGG belongs -0.32. Sequence TTTCTTGGAAACTGAAACCAGC gave a sensor-assay potency score (higher = more potent) of -0.444. TAACTCCTCAATCTGCTCCTGG: the sensor-assay potency score (higher = more potent) was -0.332. On the same count and under the same terms, to TTGTACTGAAAAACTCCCCTGG belongs 0.595; to TTTAACAAATCCTTTCCGCTGG, -0.0523; to TATAGGTCTGATGTAACTCCTC, -0.267.

Take TTGATCCAGCTGGATCTCCTGC: the sensor-assay potency score (higher = more potent) was -0.998.

In turn, TAGGACACACTTTTCTTGGAAA displayed a sensor-assay potency score (higher = more potent) of -0.902. The same measure, in the same setting: to TTACCATGTAGGACACACTTTT belongs -0.495; to TTCTGAACAGTTCTAATCCATG, -1.47; to ATGAATTGGAAAATAGTCCTTA, 0.9.

The target of the next experiment is MON2. The experiment is described as above. The following applies: shRNA.
On to AACATCTACAACTATTTGCAGG, for which the sensor-assay potency score (higher = more potent) is -1.11. Same read-out and setting: to TAGTGTTGAAGATCCTTGCTAC belongs 0.514; to TTGTTCTATAATATCTCTGTGT, -0.519. The same measure, in the same setting: to AAAAACAACAGTAACAACTTGT belongs 0.77. Still for that read-out and setting: to TATTTGACCAACAAATTCCTTA belongs -0.301; to TAAACTAATATTGAGTTCTTGG, -0.234.

TACAATATCACGAAAAACCTTG returned a sensor-assay potency score (higher = more potent) of -0.21.
